Assay [1] in a line: Primary qHTS for inhibitors of nuclear receptor binding SET domain protein 2 (NSD2) in an isogenic RCH-ACV NSD2 p.E1099K mutant (9B) (AID 1645876). Further: potency means the concentration at half of the fitted maximal effect; nearly all actives have a fitted effect of over 70% in size. Background: qHTS replaces the single test concentration by a dilution series.
Assay [2] is described as follows: Primary qHTS for inhibitors of nuclear receptor binding SET domain protein 2 (NSD2) in an RCH-ACV wild type WT cells (2C) (AID 1645877). Further: potency means the concentration at half of the fitted maximal effect; nearly all actives have a fitted effect of over 70% in size.
Assay [3] deals with Glutathione peroxidase 1 (Homo sapiens) (UniProt P07203). Description: Primary qHTS Assay for Inhibitors of Recombinant Selenoprotein Glutathione Peroxidase 1 (GPX1) (AID 1845191). Further: on the % scale 0 is the no-effect control and ±100 the full control effect; nearly all actives have a fitted effect of over 65% in size. In outline:
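GR-coupled assay: compounds preincubated 30 min at room temperature with GPX1, then reaction started with CHP; final 10 nM GPX1, 1 mM GSH, 0.5 mM CHP, 0.5 mM NADPH, 100 nM GR, 0.01% BSA, pH 7.5 Tris buffer. NADPH fluorescence (340/450 nm) read at 0 and 15 min.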

The target of assay [4] is Phospholipid hydroperoxide glutathione peroxidase GPX4 (Homo sapiens) (UniProt P36969). Description: Primary qHTS Assay for Inhibitors of Recombinant Selenoprotein Glutathione Peroxidase 4 (GPX4) (AID 1845192). Further: nearly all actives have a fitted effect of over 65% in size. The following applies: outcome: dose series up to 50 µM unless noted. In outline:
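GR-coupled assay: recombinant GPX4 preincubated 30 min with compound at room temperature; final 200 nM GPX4, 1 mM GSH, 0.5 mM cumene hydroperoxide, 0.5 mM NADPH, 100 nM GR, 0.01% BSA, pH 7.5 Tris. NADPH fluorescence (340/450 nm) read at 0 and 15 min.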

Assay [5] can be described thus: qHTS drug screen for cell cycle checkpoint inhibitors in PARPi-resistant BRCA-mutant ovarian cancer cell lines. (AID 1963452; calls by dose curve). The following applies: PEO1/OlaR viability, CellTiter-Glo luminescence, 96 h, stronger effect = lower value. In outline: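 PEO1, PEO4 and PEO1/OlaR ovarian cancer cells, 600 per well, exposed 96 h at 37C to a dilution series. Viability read by CellTiter-Glo luminescence, normalized to DMSO and empty wells; activity summarized as Z-AUC.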

In assay [6] the target is Lysosomal acid glucosylceramidase (Homo sapiens) (UniProt P04062). The assay can be described thus: Glucocerebrosidase-p2 (AID 348; in the data active means potency below about 10 µM; further: potency means the concentration at half of the fitted maximal effect). The following applies: purified GBA, blue fluorogenic substrate, 40 min. In outline:
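Compounds titrated from 0.6 nM upwards against 0.2 nM enzyme in pH 5.9 citric acid/KH2PO4, taurocholate, tween-20; blue fluorogenic substrate 80 uM, 40 min room temperature, stopped and read Ex 365/Em 440 for AC50.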

Assay [7] in a line: AP1 Signaling Pathway (AID 357; active means well fitted curve in either direction with a large enough effect, not every such curve was filed as active;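 further: ME-180 reporter cells stimulated with EGF at its EC50 level; on the % scale 0 is the no-effect control and ±100 the full control effect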). The following applies: ME-180 AP-1-bla reporter, EGF-induced, beta-lactamase ratio, 5 h; at 7.69 µM (top of the series) unless noted. In outline: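 Modulation of EGF-driven AP-1 transcription was assessed with a beta-lactamase reporter in ME-180 cells. Compound and EC50 EGF were co-incubated 5 hours at 37 °C before 2.5-hour CCF4 loading at room temperature and dual-emission reading.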

Assay [8] in a line: NFAT Signaling Pathway (AID 444; active means well fitted curve in either direction with a large enough effect, not every such curve was filed as active;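 further: carbachol stimulus at about its EC50 of 1 µM final; on the % scale 0 is the no-effect control and ±100 the full control effect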). The settings on record: Jurkat NFAT-bla M1, carbachol, beta-lactamase ratio, 5 h; at 7.69 µM (top of the series) unless noted. In outline:
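Jurkat cells with NFAT-driven β-lactamase reporter and co-expressed M1 receptor, stimulated with carbachol (final 1 uM, ~EC50), compound titration, 5 h at 37 °C. CCF4 loaded 1 h at RT; 460/530 nm ratio gave %activity and AC50.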

Assay [9] can be described thus: Stat Signaling Pathway (AID 446; active means well fitted curve in either direction with a large enough effect, not every such curve was filed as active;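 further: ME-180 cervical cancer cells given 40 pM IL-6 alongside compound; SIE-controlled beta-lactamase reporter measured as 460/530 nm FRET emission ratio; on the % scale 0 is the no-effect control and ±100 the full control effect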). The following applies: ME-180 (cervical carcinoma) SIE beta-lactamase reporter, IL-6 stimulated, 5 h; at 7.69 µM (top of the series) unless noted. In outline: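 IL-6/STAT signaling read in ME-180 cells via an SIE beta-lactamase reporter. Stimulus was 40 pM IL-6 (its AC50) for 5 hrs, so both activation and inhibition register.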
Assay [10] addresses Glucocorticoid receptor (Homo sapiens) (UniProt P04150). The assay can be described thus: GR-GFP Redistribution (AID 450;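 active means compounds whose dose series gives a full or clear partial fitted curve of increased nuclear translocation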; further: potency means the concentration at half of the fitted maximal effect). The following applies: U2OS GR-GFP nuclear translocation, laser cytometry, 2 h.
The target is the same in assay [11]. Description: GR-EFC Redistribution (AID 451; calls by dose curve; further: potency means the concentration at half of the fitted maximal effect). The settings on record: CHO-K1 GR-EFC translocation, beta-gal luminescence, 2 h. In outline:
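CHO-K1 cells expressing nuclear EA and GR-ED fragments of b-gal; compounds titrated up to 46 uM final, 2 h at 37 C. GR nuclear translocation read as complemented b-gal luminescence after 1 h RT detection.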

The target in assay [12] is Mitogen-activated protein kinase 10 (Mus musculus) (UniProt Q61831). Description: JNK3 AlphaScreen Assay (AID 530; active means well fitted curve in either direction with a large enough effect, not every such curve was filed as active;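 further: kinase came from lysate of stimulated human HepG2 cells; signal reports phosphorylation of biotinylated GST-cJun 1-79 at Ser73 with 10 µM ATP; on the % scale 0 is the no-effect control and ±100 the full control effect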). In outline:
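Pre-activated (IL-1β/TNFα) JNK3 in HepG2 lysates phosphorylates biotin-GST-cJun(1-79), 10 uM ATP; anti-phospho-cJun(Ser73) AlphaScreen read at room temperature, pH 7.6 Tris buffer. Compounds pre-incubated 15 min as titrations.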

Assay [13] concerns the target 3',5'-cyclic-AMP phosphodiesterase 4B (Homo sapiens) (UniProt Q07343). Description: qHTS Assay for Inhibitors of PDE-IV (AID 607; active means well fitted activation curve with a large enough effect in the main read-out, with a control signal flat, not every such curve was filed as active; further: % of control where 0% means no effect). In outline: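 Live HEK293 cells with a modified cyclic nucleotide-gated (CNG) channel report intracellular cAMP via membrane-potential dye fluorescence (ex 535/em 590 nm). Endogenous PDE-IV was targeted. Compounds were tested at up to 22.9 uM final; RO 20-1724 100 uM served as control.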

A short description of assay [14]: Confirmation and Secondary Assay for Modulators of Hemoglobin Beta Chain Splicing at IVS2 654 locus (AID 910).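 Further: HeLa cells stably carrying EGFP split by mutant beta-globin IVS2-654 intron; % of control where 0% means no effect.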 In outline: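 HeLa cells stably expressing EGFP interrupted by β-globin IVS2-654 intron, seeded overnight in Opti-MEM/2% FCS, then treated 2 days at 37 °C. Restored splicing read as total peak GFP intensity per well by laser scanning cytometry (488 nm excitation, 500–520 nm emission); 500 nM antisense PNA as control.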

Assay [15] can be described thus: Confirmation and Secondary Assay for Modulators of Hemoglobin Beta Chain Splicing at IVS2 705 locus (AID 930).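 Further: HeLa cells stably expressing the EGFP-705 splicing reporter; GFP fluorescence per well restored by corrected splicing of the IVS2-705 intron in EGFP; % of control where 0% means no effect.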 In outline:
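HeLa cells stably carrying EGFP interrupted by mutant beta-globin intron 2 (IVS2-705) treated 2 days at 37C with compound; 500 nM antisense PNA as control. Correct splicing read as total peak GFP intensity per well by laser-scanning cytometry.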

The nature of assay [16]: qHTS Assay for Lipid Storage Modulators (AID 1519; calls by dose curve). The settings on record: Drosophila S3 cells, BODIPY lipid droplet/cell ratio, laser cytometry, cells loaded with oleic acid; for activity change, negative = inhibition: at 57.5 µM (top of the series). In outline: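 Cells seeded at 5,000 per well were treated with compounds over a concentration series and loaded with oleic acid (400 uM, as added). Lipid droplet fluorescence (488 nm excitation, 500-530 nm channel) was read by laser-scanning cytometry and normalized to 20 uM Triacsin C.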

In assay [17] the target is Ubiquitin carboxyl-terminal hydrolase 1 (Homo sapiens) (UniProt O94782). The assay can be described thus: Inhibitors of USP1/UAF1: Pilot qHTS (AID 504865).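 Further: rhodamine fluorescence freed from ubiquitin-rhodamine substrate followed over time; top concentration of the series differs between compounds; on the % scale 0 is the no-effect control and ±100 the full control effect; nearly all actives have a fitted effect of over 35% in size.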 In outline:
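USP1/UAF1 complex (1nM) preincubated with compound 15 min at room temperature, then Ub-Rho substrate (150nM final) added. Fluorescence read kinetically at 480/540 nm, 6 reads every 60 seconds. Buffer: 50mM HEPES pH 7.8, 0.5mM EDTA, 0.1 mg/ml BSA, 1mM TCEP, 0.01% Tween-20.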

Assay [18] deals with Cytochrome P450 1A2 (Homo sapiens) (UniProt P05177). The assay can be described thus: p450-cyp1a2 (AID 410; calls by dose curve; further: potency means the concentration at half of the fitted maximal effect). In outline: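 20nM CYP1A2 with 100uM Luciferin-ME (at Km) in 100mM KPO4; compound preincubated 10 min, NADPH regeneration added, 60 min at room temperature. Luciferin quantified by luminescence after detection reagent; normalized to 57 uM furafylline.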
Cytochrome P450 1A2 (Homo sapiens), sequence (P05177 whole entry, looked up): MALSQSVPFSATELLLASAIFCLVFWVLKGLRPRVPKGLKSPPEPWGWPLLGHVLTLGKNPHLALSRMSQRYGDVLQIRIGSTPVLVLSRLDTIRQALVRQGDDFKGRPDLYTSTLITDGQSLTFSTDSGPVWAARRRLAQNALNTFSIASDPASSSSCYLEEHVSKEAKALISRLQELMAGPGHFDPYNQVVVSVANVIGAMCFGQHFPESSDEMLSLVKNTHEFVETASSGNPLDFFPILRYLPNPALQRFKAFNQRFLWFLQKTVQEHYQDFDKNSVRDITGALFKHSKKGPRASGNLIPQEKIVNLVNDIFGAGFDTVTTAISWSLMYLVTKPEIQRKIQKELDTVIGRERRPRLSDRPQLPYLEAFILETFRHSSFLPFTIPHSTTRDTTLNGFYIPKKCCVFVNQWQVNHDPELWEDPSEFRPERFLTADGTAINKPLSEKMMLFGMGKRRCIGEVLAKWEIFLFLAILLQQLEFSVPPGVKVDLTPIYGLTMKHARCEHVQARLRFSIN
For assay [19], the target named is Cytochrome P450 2C9 (Homo sapiens) (UniProt P11712). The assay can be described thus: qHTS Assay for Inhibitors and Substrates of Cytochrome P450 2C9 (AID 883). Further: potency means the concentration at half of the fitted maximal effect; nearly all actives have a fitted effect of over 60% in size. In outline: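 Human CYP2C9 (10nM) with Luciferin-H at 100uM (its KM) in 25mM KPO4; compound preincubated 10 min at 37C, then NADPH regeneration for 60 min at 37C. Luciferin read by luminescence after detection reagent; normalized to 57uM sulphaphenazole as full inhibition.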
Cytochrome P450 2C9 (Homo sapiens), sequence (P11712 whole entry, looked up): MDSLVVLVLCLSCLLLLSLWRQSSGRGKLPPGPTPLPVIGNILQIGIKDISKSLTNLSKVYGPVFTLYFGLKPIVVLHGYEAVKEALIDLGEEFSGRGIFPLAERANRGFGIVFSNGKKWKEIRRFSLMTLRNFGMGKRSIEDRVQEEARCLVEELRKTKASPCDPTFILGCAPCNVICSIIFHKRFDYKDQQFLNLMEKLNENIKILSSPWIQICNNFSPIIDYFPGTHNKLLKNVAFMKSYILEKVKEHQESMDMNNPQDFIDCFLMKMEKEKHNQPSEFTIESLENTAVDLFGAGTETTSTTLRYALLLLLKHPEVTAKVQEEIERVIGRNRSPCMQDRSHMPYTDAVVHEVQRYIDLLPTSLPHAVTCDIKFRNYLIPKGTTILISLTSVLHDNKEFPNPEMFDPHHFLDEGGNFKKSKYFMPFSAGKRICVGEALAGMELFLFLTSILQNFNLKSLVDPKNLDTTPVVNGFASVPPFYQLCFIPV

The target of assay [20] is Cytochrome P450 3A4 (Homo sapiens) (UniProt P08684). The assay can be described thus: qHTS Assay for Inhibitors and Substrates of Cytochrome P450 3A4 (AID 884). Further: potency means the concentration at half of the fitted maximal effect; nearly all actives have a fitted effect of over 50% in size. In outline:
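20 nM human CYP3A4 with 25 uM Luciferin-PPXE (at KM) in 200 mM KPO4, preincubated 10 min with compound; NADPH regeneration started a 60 min RT reaction. Luciferin detected by luminescence, normalized to 57 uM ketoconazole as full inhibition.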

Assay [21] shares this target. The assay can be described thus: qHTS Assay for Activators of Cytochrome P450 3A4 (AID 885). Further: nearly all actives have a fitted effect of over 65% in size. In outline:
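Quantitative HTS format: compounds preincubated with 20nM human CYP3A4 and Luciferin-PPXE substrate at KM, reaction started by NADPH regeneration, stopped after 60 min, luciferase luminescence read 20 min later.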

[22] abbreviates: measured here: cell count channel max response.
The mark [23] stands for this setting: measured here: lipid channel max response.

Results filed as inconclusive are left out. The source made the active and inactive calls. Unless noted, the call rests on the fitted dose curve; in most records, active means well fitted curve in the direction sought with a large enough effect; inconclusive means small, poorly fitted or top-dose-only effect, or another doubt; inactive means no such curve, though single readings can be large; an effect the other way counts as inactive or inconclusive.

Glucocorticoid receptor (Homo sapiens), sequence (P04150 whole entry, looked up): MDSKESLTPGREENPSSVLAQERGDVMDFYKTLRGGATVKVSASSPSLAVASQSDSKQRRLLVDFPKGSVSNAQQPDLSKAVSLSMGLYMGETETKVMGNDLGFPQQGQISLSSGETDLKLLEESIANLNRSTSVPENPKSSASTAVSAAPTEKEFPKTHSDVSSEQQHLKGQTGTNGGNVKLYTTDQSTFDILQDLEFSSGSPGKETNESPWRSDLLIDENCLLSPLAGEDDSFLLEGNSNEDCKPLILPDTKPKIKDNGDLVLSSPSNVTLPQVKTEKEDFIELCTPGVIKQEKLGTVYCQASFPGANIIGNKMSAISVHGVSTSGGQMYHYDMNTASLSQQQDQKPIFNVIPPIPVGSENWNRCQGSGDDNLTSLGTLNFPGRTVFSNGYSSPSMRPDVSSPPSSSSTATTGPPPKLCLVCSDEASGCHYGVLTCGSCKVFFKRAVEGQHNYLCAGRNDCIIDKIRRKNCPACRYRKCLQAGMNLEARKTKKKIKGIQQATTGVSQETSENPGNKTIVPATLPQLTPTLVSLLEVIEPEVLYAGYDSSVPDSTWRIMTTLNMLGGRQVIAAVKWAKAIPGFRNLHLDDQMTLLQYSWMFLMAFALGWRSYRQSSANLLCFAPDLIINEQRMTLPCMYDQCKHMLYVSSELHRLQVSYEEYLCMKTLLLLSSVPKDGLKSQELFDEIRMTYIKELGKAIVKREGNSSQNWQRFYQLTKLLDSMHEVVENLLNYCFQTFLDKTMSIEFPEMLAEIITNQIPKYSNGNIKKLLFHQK
Lysosomal acid glucosylceramidase (Homo sapiens), sequence (P04062 whole entry, looked up): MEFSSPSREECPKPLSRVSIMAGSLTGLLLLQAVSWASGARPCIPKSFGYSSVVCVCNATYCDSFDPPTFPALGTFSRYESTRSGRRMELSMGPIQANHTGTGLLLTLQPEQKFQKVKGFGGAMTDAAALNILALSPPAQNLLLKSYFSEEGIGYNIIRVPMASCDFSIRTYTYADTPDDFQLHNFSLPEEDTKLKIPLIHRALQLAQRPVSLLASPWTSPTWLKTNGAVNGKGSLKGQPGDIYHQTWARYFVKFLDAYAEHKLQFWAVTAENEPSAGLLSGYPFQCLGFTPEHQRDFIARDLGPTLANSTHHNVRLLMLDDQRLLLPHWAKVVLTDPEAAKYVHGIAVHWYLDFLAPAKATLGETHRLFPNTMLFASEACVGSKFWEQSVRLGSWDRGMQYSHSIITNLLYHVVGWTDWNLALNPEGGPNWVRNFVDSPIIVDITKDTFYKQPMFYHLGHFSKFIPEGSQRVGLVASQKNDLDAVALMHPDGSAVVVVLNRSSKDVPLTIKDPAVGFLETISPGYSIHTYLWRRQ
Cytochrome P450 3A4 (Homo sapiens), sequence (P08684 whole entry, looked up): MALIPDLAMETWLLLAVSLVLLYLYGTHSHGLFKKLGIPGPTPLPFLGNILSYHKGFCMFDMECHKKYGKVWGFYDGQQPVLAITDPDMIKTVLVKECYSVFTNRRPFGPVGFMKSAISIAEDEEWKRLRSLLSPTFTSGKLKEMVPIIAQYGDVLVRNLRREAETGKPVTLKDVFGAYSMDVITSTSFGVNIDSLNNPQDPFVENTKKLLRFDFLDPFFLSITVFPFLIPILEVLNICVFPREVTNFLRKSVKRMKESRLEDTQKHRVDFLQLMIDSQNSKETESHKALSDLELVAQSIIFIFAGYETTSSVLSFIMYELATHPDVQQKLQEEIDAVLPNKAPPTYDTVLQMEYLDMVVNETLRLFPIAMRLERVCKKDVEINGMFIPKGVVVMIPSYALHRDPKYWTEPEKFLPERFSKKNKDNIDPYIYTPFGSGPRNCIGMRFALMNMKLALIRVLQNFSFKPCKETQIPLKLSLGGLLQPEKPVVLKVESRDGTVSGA
3',5'-cyclic-AMP phosphodiesterase 4B (Homo sapiens), sequence (Q07343 whole entry, looked up): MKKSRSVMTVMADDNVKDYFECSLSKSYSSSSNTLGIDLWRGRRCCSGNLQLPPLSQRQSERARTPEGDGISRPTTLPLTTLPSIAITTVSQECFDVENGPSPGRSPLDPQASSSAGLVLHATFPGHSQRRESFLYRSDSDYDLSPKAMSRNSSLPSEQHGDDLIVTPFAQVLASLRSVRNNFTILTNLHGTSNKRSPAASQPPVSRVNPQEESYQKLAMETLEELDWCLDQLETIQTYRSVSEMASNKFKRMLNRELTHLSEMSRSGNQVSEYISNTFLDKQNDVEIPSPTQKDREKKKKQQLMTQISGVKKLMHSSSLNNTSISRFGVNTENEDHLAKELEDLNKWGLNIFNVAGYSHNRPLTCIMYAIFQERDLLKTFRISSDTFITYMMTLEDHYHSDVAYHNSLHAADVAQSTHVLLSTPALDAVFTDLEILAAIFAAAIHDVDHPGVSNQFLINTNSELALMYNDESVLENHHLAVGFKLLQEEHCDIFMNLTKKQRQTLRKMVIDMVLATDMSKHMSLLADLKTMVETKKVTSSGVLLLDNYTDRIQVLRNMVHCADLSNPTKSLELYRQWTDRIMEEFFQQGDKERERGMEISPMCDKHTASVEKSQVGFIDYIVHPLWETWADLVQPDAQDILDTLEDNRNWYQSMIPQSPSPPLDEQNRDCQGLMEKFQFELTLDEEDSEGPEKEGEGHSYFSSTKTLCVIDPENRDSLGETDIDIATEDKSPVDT
Phospholipid hydroperoxide glutathione peroxidase GPX4 (Homo sapiens), sequence (P36969 whole entry, looked up): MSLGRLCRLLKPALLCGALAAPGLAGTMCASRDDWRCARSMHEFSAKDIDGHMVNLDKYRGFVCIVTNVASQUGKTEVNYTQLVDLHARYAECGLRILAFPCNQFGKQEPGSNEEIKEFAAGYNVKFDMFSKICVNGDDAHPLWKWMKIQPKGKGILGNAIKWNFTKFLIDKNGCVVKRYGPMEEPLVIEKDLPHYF
Ubiquitin carboxyl-terminal hydrolase 1 (Homo sapiens), sequence (O94782 whole entry, looked up): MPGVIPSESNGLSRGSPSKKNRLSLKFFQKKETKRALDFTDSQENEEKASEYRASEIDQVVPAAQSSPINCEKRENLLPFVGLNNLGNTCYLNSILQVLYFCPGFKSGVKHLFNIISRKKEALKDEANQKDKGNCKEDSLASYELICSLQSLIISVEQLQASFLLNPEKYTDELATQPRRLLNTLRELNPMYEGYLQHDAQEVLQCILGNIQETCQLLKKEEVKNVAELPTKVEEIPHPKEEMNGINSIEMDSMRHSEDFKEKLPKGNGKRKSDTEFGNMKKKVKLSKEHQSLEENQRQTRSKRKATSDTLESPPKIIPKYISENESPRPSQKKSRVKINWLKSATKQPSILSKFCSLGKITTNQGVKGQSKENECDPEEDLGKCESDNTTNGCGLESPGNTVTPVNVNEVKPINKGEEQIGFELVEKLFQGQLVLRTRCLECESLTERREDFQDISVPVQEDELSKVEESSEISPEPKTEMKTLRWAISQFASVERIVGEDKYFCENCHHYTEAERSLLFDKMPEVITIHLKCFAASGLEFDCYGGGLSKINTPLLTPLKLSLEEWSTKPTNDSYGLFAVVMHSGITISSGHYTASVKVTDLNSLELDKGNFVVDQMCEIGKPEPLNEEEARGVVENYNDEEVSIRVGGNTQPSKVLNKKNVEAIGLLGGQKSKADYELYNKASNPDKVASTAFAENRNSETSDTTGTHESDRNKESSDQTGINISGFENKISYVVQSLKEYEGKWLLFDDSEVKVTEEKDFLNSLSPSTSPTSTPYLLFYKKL
Glutathione peroxidase 1 (Homo sapiens), sequence (P07203 whole entry, looked up): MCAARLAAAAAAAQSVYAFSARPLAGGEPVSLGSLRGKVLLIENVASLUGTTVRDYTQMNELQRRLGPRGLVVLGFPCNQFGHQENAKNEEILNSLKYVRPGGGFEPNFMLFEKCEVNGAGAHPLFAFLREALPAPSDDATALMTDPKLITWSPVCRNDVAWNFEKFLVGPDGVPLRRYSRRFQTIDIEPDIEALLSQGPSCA

Regarding `CCNC(=O)Nc1ccc(Oc2ncnc(N)c2/C=N/OC)cc1Cl`, the values for the Potency in [1] and in [2] were 20.9 µM (active) and 16.6 µM (active), respectively. The Potency result in [3] and in assay [4] was “inactive” throughout. Further, the Z-AUC in assay [5] is 1.52 (inactive); in [5] (measured here: PEO1 parental Z-AUC), 1.52; in assay [5] (measured here: PEO4 Z-AUC), 1.49.

Take `CS(=O)(=O)Nc1cccc(-c2nccc(NCc3ccccc3)n2)c1`: the Potency was > 11.4 µM (inactive) in assay [6], > 46 µM (inactive) in assay [10] and > 46 µM (inactive) in assay [11]. In addition, the results for the activity change, negative = inhibition in assay [7], in assay [8] and in assay [16] were -20% (inactive), -4.2% (inactive) and 6.93% (inactive), respectively. In addition, in assay [9], the activity, negative = inhibition was -11.8% (inactive). Moreover, the outcome in [12], in [14] and in [15] was inactive. Besides, the Potency result in assay [13] and in assay [17] was “inactive” in each case. Further, the max response is -0.959% in [16] (setting [22]) and 4.33% in [16] (setting [23]).

As for `O=C(Nc1cccc(F)c1)N1CCCC2(CCN(C(=O)c3ccncc3)CC2)C1`, the Potency in assay [6] was > 11.4 µM (inactive); in [18] it was 12.6 µM (active); in [11], > 46 µM (inactive); in assay [19], 0.0794 µM (active); in assay [20], 6.31 µM (active). Moreover, the activity change, negative = inhibition in assay [8] was -19.9% (inactive); in assay [16], 6.14% (inactive). Besides, the molecule was classed as inactive in assay [12]. The Potency result in assay [13] and in assay [21] was “inactive” throughout. Besides, the max response in assay [16] (setting [22]) came to 19.3%; in [16] (setting [23]) it was 28.5%.

(Values after PubChem BioAssay (NCATS).)
